Experimental data from the supplement of paper PMC9492666.
Structures can show the parent of a compound that is named as a salt.

Tested on: MDA-MB-231
Experiment: relative cell viability, compound + RSL3, vs DMSO (fraction of DMSO control); higher = less growth inhibition
Details: 72 h
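Note: breast cancer cell viability read out with the CCK-8 kit after co-treatment of each compound with the ferroptosis inducer RSL3.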

In order of rising relative cell viability:
1. CN1CCN(C(=O)C2C(C(=O)O)[C@H]3CC[C@@H]2O3)CC1 (some centres not stated) + COC(=O)c1ccc([C@H]2c3[nH]c4ccccc4c3C[C@H](C(=O)OC)N2C(=O)CCl)cc1 [RSL3]  0.367
2. COc1ccc(-c2coc3cc(O)cc(O)c3c2=O)cc1 [Biochanin A] + COC(=O)c1ccc([C@H]2c3[nH]c4ccccc4c3C[C@H](C(=O)OC)N2C(=O)CCl)cc1 [RSL3]  0.438
3. CC(C)[C@H](N=C(NS(=O)(=O)c1ccc(Cl)cc1)N1C[C@H](c2ccccc2)C(c2ccc(Cl)cc2)=N1)C(N)=O + COC(=O)c1ccc([C@H]2c3[nH]c4ccccc4c3C[C@H](C(=O)OC)N2C(=O)CCl)cc1 [RSL3]  0.45
4. O=c1cc(-c2ccc(O)c(-c3c(O)cc(O)c4c(=O)cc(-c5ccc(O)cc5)oc34)c2)oc2cc(O)cc(O)c12 [Amentoflavone] + COC(=O)c1ccc([C@H]2c3[nH]c4ccccc4c3C[C@H](C(=O)OC)N2C(=O)CCl)cc1 [RSL3]  0.496
5. O=C(O)c1cccnc1Nc1cccc(C(F)(F)F)c1 [Niflumic acid] + COC(=O)c1ccc([C@H]2c3[nH]c4ccccc4c3C[C@H](C(=O)OC)N2C(=O)CCl)cc1 [RSL3]  0.53
6. N=C(N)NC(=N)NCCc1ccccc1 [Phenformin hydrochloride] + COC(=O)c1ccc([C@H]2c3[nH]c4ccccc4c3C[C@H](C(=O)OC)N2C(=O)CCl)cc1 [RSL3]  0.543
7. COc1ccc(-n2c(SCCCN3C(=O)c4cccc5cccc(c45)C3=O)nnc2-c2ccncc2)cc1 + COC(=O)c1ccc([C@H]2c3[nH]c4ccccc4c3C[C@H](C(=O)OC)N2C(=O)CCl)cc1 [RSL3]  0.56
